Laboratory results taken from PubChem BioAssay (NCI).
Compounds without any hit were thinned out: in the full panel of roughly 83,000, 20% have a hit.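 Growth was measured after 48 h exposure to one concentration of compound in 96-well plates. Values under 10 count as active.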 Values without a mark were called inactive. Calls of active or inactive are those of the source.

Experiments:
Experiment in all cases: NCI-60 one-dose screen, 48 h (100 = growth as untreated, 0 = no growth, -100 = all killed)
Details in all cases: 10 µM unless noted
HCT-15 colon = test system: HCT-15 colon
HT29 colon = test system: HT29 colon
SNB-75 CNS = test system: SNB-75 CNS
SNB-19 CNS = test system: SNB-19 CNS
U251 CNS = test system: U251 CNS
PC-3 prostate = test system: PC-3 prostate
SK-MEL-5 melanoma = test system: SK-MEL-5 melanoma
UACC-62 melanoma = test system: UACC-62 melanoma
LOX IMVI melanoma = test system: LOX IMVI melanoma
SK-MEL-28 melanoma = test system: SK-MEL-28 melanoma
SK-MEL-2 melanoma = test system: SK-MEL-2 melanoma
EKVX NSCLC = test system: EKVX NSCLC
SN12C renal = test system: SN12C renal
TK-10 renal = test system: TK-10 renal
ACHN renal = test system: ACHN renal
CAKI-1 renal = test system: CAKI-1 renal
A498 renal = test system: A498 renal
CCRF-CEM leukemia = test system: CCRF-CEM leukemia
MOLT-4 leukemia = test system: MOLT-4 leukemia
UO-31 renal = test system: UO-31 renal

CCN1C2CCC1/C(=C\c1ccccc1)C(=O)/C2=C/c1ccccc1 was tested, and the growth (HCT-15 colon) was 38.5%, the growth (HT29 colon) was 42.3% and the growth (SNB-75 CNS) was 50.6%. It also gave a growth (SNB-19 CNS) of 65.5%, a growth (U251 CNS) of 24.5% and a growth (PC-3 prostate) of 47.7%. For the same compound, the growth (SK-MEL-5 melanoma) was 56.6%, the growth (UACC-62 melanoma) was 40.1% and the growth (LOX IMVI melanoma) was 25.2%. For the same compound, the growth (SK-MEL-28 melanoma) was 77.1%, the growth (SK-MEL-2 melanoma) was 54.9% and the growth (EKVX NSCLC) was 71.4%. It also gave a growth (SN12C renal) of 55.4%, a growth (TK-10 renal) of 84.6% and a growth (ACHN renal) of 57.7%. It also gave a growth (CAKI-1 renal) of 81.8%, a growth (A498 renal) of 66.1% and a growth (CCRF-CEM leukemia) of 28.1%. For the same compound, the growth (MOLT-4 leukemia) was 31%.

In the case of COc1cccc(-c2cn3nc(-c4cn(C)c5ccccc45)sc3n2)c1, the growth (HCT-15 colon) is reported as 73.7%, the growth (HT29 colon) is reported as 91.1% and the growth (SNB-75 CNS) is reported as 83.1%. The growth (SNB-19 CNS) was 91.7%, the growth (U251 CNS) was 97.7% and the growth (PC-3 prostate) was 94.7%. For the same compound, the growth (SK-MEL-5 melanoma) was 84.2%, the growth (UACC-62 melanoma) was 77.9% and the growth (LOX IMVI melanoma) was 97.6%. It also gave a growth (SK-MEL-28 melanoma) of 95.1%, a growth (SK-MEL-2 melanoma) of 102% and a growth (EKVX NSCLC) of 85.9%. The growth (SN12C renal) was 92%, the growth (TK-10 renal) was 105% and the growth (ACHN renal) was 104%. It also gave a growth (CAKI-1 renal) of 82.6%, a growth (A498 renal) of 87.5% and a growth (CCRF-CEM leukemia) of 92%. The growth (MOLT-4 leukemia) was 87.5%.

CCOC(=O)NC(=S)n1oc(=O)c2ccccc21 showed a growth (HCT-15 colon) of 103%, a growth (HT29 colon) of 105% and a growth (SNB-75 CNS) of 94.7%. For the same compound, the growth (SNB-19 CNS) was 104%, the growth (U251 CNS) was 98.6% and the growth (PC-3 prostate) was 98.3%. It also gave a growth (SK-MEL-5 melanoma) of 108%, a growth (UACC-62 melanoma) of 93.3% and a growth (LOX IMVI melanoma) of 96.8%. It also gave a growth (SK-MEL-28 melanoma) of 103%, a growth (SK-MEL-2 melanoma) of 110% and a growth (EKVX NSCLC) of 101%. For the same compound, the growth (SN12C renal) was 102%, the growth (TK-10 renal) was 109% and the growth (ACHN renal) was 101%. It also gave a growth (CAKI-1 renal) of 90.4%, a growth (A498 renal) of 103% and a growth (CCRF-CEM leukemia) of 101%. The growth (MOLT-4 leukemia) was 95.9%.

In the case of Cc1nc2sc(C(=O)Nc3cccc(Cl)c3C)c(N)c2cc1C(=O)/C=C/c1ccccc1, the growth (HCT-15 colon) is reported as -66.4% (active), the growth (HT29 colon) is reported as -58.6% (active) and the growth (SNB-75 CNS) is reported as 12.6%. For the same compound, the growth (SNB-19 CNS) was -41.8% (active), the growth (U251 CNS) was -73.6% (active) and the growth (PC-3 prostate) was 0.225% (active). For the same compound, the growth (SK-MEL-5 melanoma) was -10.8% (active), the growth (UACC-62 melanoma) was 2.03% (active) and the growth (LOX IMVI melanoma) was -75.8% (active). The growth (SK-MEL-28 melanoma) was 27.3%, the growth (SK-MEL-2 melanoma) was 33.8% and the growth (EKVX NSCLC) was 43.9%. The growth (SN12C renal) was -55.6% (active), the growth (TK-10 renal) was -12.9% (active) and the growth (ACHN renal) was 3.93% (active). For the same compound, the growth (CAKI-1 renal) was -62.1% (active), the growth (A498 renal) was -6.27% (active) and the growth (CCRF-CEM leukemia) was 8.78% (active). For the same compound, the growth (MOLT-4 leukemia) was 16.8%.

O=C(Cn1nc(-c2cccc3ccccc23)ccc1=O)NCc1cccc(Cl)c1 was tested, and the growth (HCT-15 colon) was 28.9% [50 µM], the growth (HT29 colon) was 43% [50 µM] and the growth (SNB-75 CNS) was 74.3% [50 µM]. For the same compound, the growth (SNB-19 CNS) was 45.3% [50 µM], the growth (U251 CNS) was 35% [50 µM] and the growth (PC-3 prostate) was 19.6% [50 µM]. For the same compound, the growth (SK-MEL-5 melanoma) was 5.82% [50 µM] (active), the growth (UACC-62 melanoma) was 35.2% [50 µM] and the growth (LOX IMVI melanoma) was 28.6% [50 µM]. For the same compound, the growth (SK-MEL-28 melanoma) was 56% [50 µM], the growth (SK-MEL-2 melanoma) was 59.2% [50 µM] and the growth (EKVX NSCLC) was 21% [50 µM]. For the same compound, the growth (UO-31 renal) was 15.3% [50 µM], the growth (TK-10 renal) was 40.7% [50 µM] and the growth (ACHN renal) was 28.9% [50 µM]. The growth (CAKI-1 renal) was 40.2% [50 µM], the growth (A498 renal) was 26.8% [50 µM] and the growth (CCRF-CEM leukemia) was 43.9% [50 µM]. It also gave a growth (MOLT-4 leukemia) of 20.5% [50 µM].

With CCN1CCN(CCNc2nccc(-c3c(-c4ccc(F)c(O)c4)nc4occn34)n2)S1(=O)=O the growth (HCT-15 colon) was 17.8%, the growth (HT29 colon) was 20.1% and the growth (SNB-75 CNS) was 83.5%. The growth (SNB-19 CNS) was 73.7%, the growth (U251 CNS) was 45.7% and the growth (PC-3 prostate) was 13.7%. For the same compound, the growth (SK-MEL-5 melanoma) was -22.7% (active), the growth (UACC-62 melanoma) was -44.9% (active) and the growth (LOX IMVI melanoma) was 15.6%. The growth (SK-MEL-28 melanoma) was 42.2%, the growth (SK-MEL-2 melanoma) was 1.39% (active) and the growth (EKVX NSCLC) was 47.9%. For the same compound, the growth (UO-31 renal) was 4.38% (active), the growth (TK-10 renal) was 44.9% and the growth (ACHN renal) was 16.5%. For the same compound, the growth (CAKI-1 renal) was 18.5%, the growth (A498 renal) was 49.1% and the growth (CCRF-CEM leukemia) was 9.35% (active). The growth (MOLT-4 leukemia) was -9.69% (active).

With O=C1C=CC2(O)OC/C(=C\c3ccccc3)C(O)=C2C1=O (configuration not stated) the growth (HCT-15 colon) was -6.43% (active), the growth (HT29 colon) was 17.8% and the growth (SNB-75 CNS) was 38.8%. For the same compound, the growth (SNB-19 CNS) was 27.6%, the growth (U251 CNS) was -35.2% (active) and the growth (PC-3 prostate) was 0.717% (active). For the same compound, the growth (SK-MEL-5 melanoma) was 31.3%, the growth (UACC-62 melanoma) was -64.1% (active) and the growth (LOX IMVI melanoma) was -82.8% (active). It also gave a growth (SK-MEL-28 melanoma) of 51.9%, a growth (SK-MEL-2 melanoma) of 53.4% and a growth (EKVX NSCLC) of 54.1%. The growth (UO-31 renal) was -91.5% (active), the growth (TK-10 renal) was 11.5% and the growth (ACHN renal) was -70.5% (active). The growth (CAKI-1 renal) was 10.6%, the growth (A498 renal) was 108% and the growth (CCRF-CEM leukemia) was 2.55% (active). For the same compound, the growth (MOLT-4 leukemia) was 7.42% (active).

Cc1cccc(-c2nc(C(C)C)sc2-c2ccnc(NCCCNS(=O)(=O)c3ccc(Cl)cc3)c2)c1 was tested, and the growth (HCT-15 colon) was 36.5%, the growth (HT29 colon) was 16.9% and the growth (SNB-75 CNS) was 97.5%. The growth (SNB-19 CNS) was 89.6%, the growth (U251 CNS) was 73% and the growth (PC-3 prostate) was 50%. For the same compound, the growth (SK-MEL-5 melanoma) was 87.6%, the growth (UACC-62 melanoma) was 96.4% and the growth (LOX IMVI melanoma) was 75%. For the same compound, the growth (SK-MEL-28 melanoma) was 90.6%, the growth (SK-MEL-2 melanoma) was 79% and the growth (EKVX NSCLC) was 78.4%. The growth (SN12C renal) was 73%, the growth (TK-10 renal) was 80.1% and the growth (ACHN renal) was 75.6%. The growth (CAKI-1 renal) was 85%, the growth (A498 renal) was 79% and the growth (CCRF-CEM leukemia) was 68.4%. For the same compound, the growth (MOLT-4 leukemia) was 52.3%.
